# Source: PubChem BioAssay (EPA / NIEHS)
# Where “and” joins values, the source holds several entries; their conditions need not be identical. Equal values may be shown once. Records with an inconclusive call do not appear. A structure can be active in one record and inactive in another. Calls of active or inactive are those of the source. Rule for the calls, unless noted: active = hit-call score of the fitted dose curve at least 0.9, where 1 is the maximum; inactive = score below 0.9.
# Experiments:
# [1] = CCTE_Shafer_MEA_acute_LDH: CCTE's Lactate Dehydrogenase Assay for Cytotoxicity in the Neural Acute Assay, Shafer Lab (AID 2284086; active = hit-call score of the fitted dose curve at least 0.9, where 1 is the maximum;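 note: active means LDH release rises above DMSO vehicle level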)
# Method in brief: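 LDH released during 40 min compound exposure of primary rat cortical cultures, quantified by absorbance at 490 nm in collected medium. Fitting direction positive versus DMSO vehicle.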
# [2] = CCTE_Shafer_MEA_dev_network_spike_duration_std: CCTE's Neural Network Formation Assay for Standard Deviation of Network Spike Duration, Shafer Lab (AID 2284052);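 note: area under curve of spike duration SD across recording days 5 to 12; hits are decreases in network spike duration SD versus DMSO vehicle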
# Method in brief: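 Rat cortical cultures, 1.5 x 10^5 cells/well, exposed continuously from plating to DIV 12 with media/compound renewal at DIV 5, 9. Spontaneous activity recorded DIV 5/7/9/12, AxIS adaptive spike detector; AUC across days; negative direction vs DMSO.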
# [3] = CCTE_Shafer_MEA_dev_per_network_spike_spike_number_mean: CCTE's Neural Network Formation Assay for Mean Number of Spikes in a Network Spike, Shafer Lab (AID 2284053);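 for AC50: fitted as decrease in spikes per network spike relative to DMSO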
# Method in brief: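 Rat cortical primary cultures on 48-well MEA; compound from day 0, re-dosed with full media change DIV 5, 9. Recorded DIV 5, 7, 9, 12; spikes in 0.05 s window at network-spike peak ÷ total network spikes; AUC; loss vs DMSO.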
# [4] = CCTE_Shafer_MEA_dev_per_network_spike_spike_percent: CCTE's Neural Network Formation Assay for Percent of Spikes in a Network Spike, Shafer Lab (AID 2284054)
# Method in brief: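 Metric: fraction of spikes falling in a 0.05 s window at network-spike peaks. Recordings were made on days 5, 7, 9 and 12 and collapsed by trapezoidal AUC. Cultures were rat cortical neurons on MEA plates, dosed continuously from plating, re-dosed at media changes.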
# [5] = CCTE_Shafer_MEA_dev_LDH: CCTE's Lactate Dehydrogenase Assay for Cytotoxicity in the Neural Network Formation Assay, Shafer Lab (AID 2284068; active = hit-call score of the fitted dose curve at least 0.9, where 1 is the maximum;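 note: exposure for twelve days from plating with re-dosing on DIV 5 and 9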)
# Method in brief: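 Rat cortical primary neurons, MEA culture; dosing day 0–12, full medium plus compound exchange DIV 5, 9. Read-out: LDH enzyme activity, spectrophotometric. DMSO = negative control/baseline; signal loss → cytotoxicity.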
# [6] = CCTE_Shafer_MEA_dev_AB: CCTE's Alamar Blue Assay for Cytotoxicity in the Neural Network Formation Assay, Shafer Lab (AID 2284083; active = hit-call score of the fitted dose curve at least 0.9, where 1 is the maximum;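 note: resazurin reduction fluorescence as viability of cultured neurons; twelve days of exposure from plating with re-dosing on DIV 5 and 9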)
# Method in brief: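 Rat cortical primary cultures, 1.5 x 10^5 cells/well on MEA; continuous compound exposure over 12 days of network development, re-dosed with full medium change DIV 5 and 9. Alamar Blue fluorescence; loss of signal = cytotoxicity vs DMSO baseline.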
# [7] = CCTE_Shafer_MEA_dev_mutual_information_norm: CCTE's Neural Network Formation Assay for Mutual Information Normalization, Shafer Lab (AID 2284091);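 for AC50: mutual information between electrodes summarised as area under curve across four recording days; potency is for a decrease in mutual information relative to DMSO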
# Method in brief: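 Shared information across electrodes, tracked on days 5, 7, 9 and 12 of network development and collapsed as trapezoidal area under the curve. Rat cortical cultures were treated continuously from plating, with treatment renewed at feeds on DIV 5 and 9; DMSO baseline, negative-direction fit.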
# [8] = CCTE_Shafer_MEA_dev_correlation_coefficient_mean: CCTE's Neural Network Formation Assay for Mean Correlation Coefficient, Shafer Lab (AID 2284093);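 for AC50: well mean pairwise spike train correlation integrated as AUC over recording days 5 to 12; potency fitted for loss of correlation relative to DMSO vehicle wells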
# Method in brief: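 Rat cortical cultures, 1.5 x 10^5 cells/well, dosed from day 0 for 12 days. Spontaneous spikes recorded DIV 5/7/9/12; electrode-pair correlation coefficients averaged, AUC taken. Fit in loss direction vs DMSO.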
# [9] = UKN2_HCS_IMR90_neural_migration: University of Konstanz (UKN) Leist Lab Neural Crest Cell Migration Assay in human induced IMR90 Pluripotent Stem Cells (UKN2) (AID 2284204); conditions: actives raise or lower the signal
# Method in brief: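 High-content imaging of calcein-AM and Hoechst stained cells quantifies migration into a stopper-defined gap after 24 h compound exposure. Neural crest cells from IMR90 iPSC migrated 24 h in EGF/FGF N2-S medium before dosing; DMSO baseline.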
# [10] = IUF_NPC1b_proliferation_BrdU_72hr: Leibniz Research Institute for Environmental Medicine (IUF) 72-hour Neural Progenitor Cell Bromodeoxyuridine (BrdU) Proliferation Assay (NPC1b) (AID 2284207)
# Method in brief: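 Human fetal cortex-derived (GW 16-19) neural progenitor spheres, 0.25-0.35 mm, one per well in EGF/FGF proliferation medium, exposed to compound for 72 h at 37C, pH 7.2-7.6. BrdU incorporation over the final 16 h read by luminescence ELISA, relative to DMSO.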
# [11] = IUF_NPC1a_proliferation_area_72hr: Leibniz Research Institute for Environmental Medicine (IUF) 72-hour Neural Progenitor Cell Proliferation Area Assay (NPC1a) (AID 2284208)
# Method in brief: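 hNPC spheres (human fetal cortex, GW 16-19), one per poly-Hema U-bottom well; EGF+FGF medium; dosed day 0, no re-dosing; 72 h, 37C, 5% CO2; phase-contrast sphere area; DMSO = baseline; minus-GF = positive ctrl.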
# [12] = IUF_NPC1_viability_72hr: Viability Assessment at 72 hours in the Leibniz Research Institute for Environmental Medicine (IUF) Neural Progenitor Cell Proliferation Assay (NPC1) (AID 2284209)
# Method in brief: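 Viability was measured by resazurin-to-resorufin fluorescence (alamar blue) after 72 h of continuous exposure without compound renewal. Each well held one hNPC sphere (gestational week 16-19 fetal cortex, 0.25-0.35 mm) cultured in EGF/FGF proliferation medium at 37C and pH 7.2-7.6.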
# [13] = CCTE_Mundy_HCI_Cortical_Synap_Neur_Matur_NeuriteSpotCountPerNeuriteLength: CCTE's Synaptogenesis and Neurite Maturation Assay in rat cortical cells for Neurite Spot Count per Neurite Length, Mundy Lab (AID 2284210)
# Method in brief: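 Synaptophysin spots per unit neurite length, measured by automated imaging of MAP2/synaptophysin/Hoechst-stained neurons. Cultures from rat cortex received chemical at DIV 7 with media change through DIV 12; glial growth arrested by AraC at DIV 5; DMSO baseline.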
# [14] = CCTE_Mundy_HCI_Cortical_Synap_Neur_Matur_BPCount: CCTE's Synaptogenesis and Neurite Maturation Assay in rat cortical cells for Branch Point Count, Mundy Lab (AID 2284211)
# Method in brief: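 HCI read-out of branch points from MAP2/synaptophysin/Hoechst immunofluorescence; rat cortical cultures, AraC DIV 5, dosing DIV 7, fixed DIV 12; fit in positive direction vs DMSO baseline.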
# [15] = CCTE_Mundy_HCI_Cortical_NOG_NeuriteCount: CCTE's Neurite Outgrowth Assay in rat cortical cells for Neurite Count, Mundy Lab (AID 2284212);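 note: cells fixed about two days after chemical exposure began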
# Method in brief: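 Rat cortical primary cells; compound added 2 h post-plating, 1/10 dilution of working solution. Anti-betaIII-tubulin/AF488 ICC; ArrayScan neurite count vs DMSO.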
# [16] = CCTE_Mundy_HCI_Cortical_NOG_NeuriteLength: CCTE's Neurite Outgrowth Assay in rat cortical cells for Neurite Length, Mundy Lab (AID 2284213);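 for AC50: neurites imaged about 48 to 50 h after chemical exposure began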
# Method in brief: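 First, rat primary cortical cells were plated and, 2 h later, given test chemical as a 1/10 dilution. Finally, βIII-tubulin immunostaining enabled automated imaging of neurite length.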
# [17] = CCTE_Mundy_HCI_Cortical_Synap_Neur_Matur_NeuriteLength: CCTE's Synaptogenesis and Neurite Maturation Assay in rat cortical cells for Neurite Length, Mundy Lab (AID 2284214)
# Method in brief: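 Neurite length quantified by automated high-content imaging of MAP2, synaptophysin and Hoechst staining. Rat cortical cells received chemical from DIV 7 to DIV 12 […], glial growth arrested by AraC at DIV 5; DMSO baseline.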
# [18] = test system: DIO3 (gene 1735); assay: CCTE_GLTED_hDIO3: CCTE's human Deiodinase 3 (DIO3) Inhibition Assay, Great Lakes Toxicology and Ecology Division (GLTED) Lab (AID 2284055; active = hit-call score of the fitted dose curve at least 0.9, where 1 is the maximum;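 note: potency is for inhibition seen as loss of released iodide signal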)
# Method in brief: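 Inhibition is read as reduced iodide release, measured spectrophotometrically by the Sandell-Kolthoff cerium/arsenic reaction. Adenovirus-expressed human DIO3 enzyme is exposed to chemical for 3 h, n=3 plates. Iodinated chemicals, nitrite, iron or thiocyanate may interfere.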
# [19] = UKN5_HCS_SBAD2_cell_viability: Viability Assessment in the University of Konstanz (UKN) Leist Lab Neurite Outgrowth Assay in human iPSC-derived immature Dorsal Root Ganglia Neurons (UKN5) (AID 2284056)
# Method in brief: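 iPSC-derived immature peripheral neurons (SBAD2) seeded on Matrigel with CHIR99021, SU5402 and DAPT, dosed 1 h later for 24 h. Viability from Hoechst H-33342 and calcein-AM live staining, high-content imaging; bidirectional fit versus DMSO.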
# [20] = UKN5_HCS_SBAD2_neurite_outgrowth: University of Konstanz (UKN) Leist Lab Neurite Outgrowth Assay in human iPSC-derived immature Dorsal Root Ganglia Neurons (UKN5) (AID 2284070); conditions: actives raise or lower the signal
# Method in brief: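 Neurite area from calcein-AM high-content images after 24 h exposure (staining included), with H-33342 for viability, fitted both directions against DMSO. Cells: thawed immature SBAD2 peripheral neurons, 100.000 cells/cm2, with CHIR99021, SU5402, DAPT; dosing 1 h after seeding.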
compound,measurement,setting,value
Nc1ccc2ccccc2c1,outcome,[1],inactive
CCOP(=S)(OCC)SCSCC,outcome,[2],inactive
same,AC50,[3],50 µM (active) and 12.1 µM (active)
same,AC50,[4],92 µM (active)
same,outcome,[4],inactive
same,AC50,[5],33.7 µM (active)
same,outcome,[5],inactive
same,AC50,[6],68.9 µM (active)
same,outcome,[6],inactive
same,AC50,[7],4.04 µM (active)
same,outcome,[7],inactive
same,AC50,[8],74.5 µM (active) and 13 µM (active)
same,outcome,[9],inactive
same,AC50,[10],0.761 µM (active)
same,outcome,[11],inactive
same,outcome,[12],inactive
same,AC50,[13],50 µM (active) and 67.2 µM (active)
same,AC50,[14],80.7 µM (active) and 50 µM (active)
same,outcome,[15],inactive
same,outcome,[16],inactive
same,AC50,[17],78.1 µM (active) and 70.2 µM (active)
OCC(F)(F)OC(F)(F)C(F)(F)OC(F)(F)C(F)(F)OC(F)(F)CO,outcome,[2],inactive
same,outcome,[3],inactive
same,outcome,[4],inactive
same,outcome,[6],inactive
same,outcome,[7],inactive
same,outcome,[8],inactive
CO/N=C(/C(=O)OC)c1ccccc1COc1ccccc1C,AC50,[2],0.312 µM (active)
same,AC50,[3],518 nM (active)
same,AC50,[4],0.902 µM (active)
same,AC50,[5],0.811 µM (active)
same,AC50,[6],1.15 µM (active)
same,AC50,[7],0.454 µM (active)
same,AC50,[8],765 nM (active)
same,outcome,[9],inactive
same,AC50,[10],23.8 µM (active)
same,AC50,[11],31.6 µM (active)
same,outcome,[12],inactive
same,AC50,[13],3.36 µM (active)
same,AC50,[14],5.13 µM (active)
same,AC50,[15],19.1 µM (active)
same,AC50,[16],14.5 µM (active)
same,AC50,[17],6.23 µM (active)
CC(C)(C)c1ccccc1OP(=O)(Oc1ccccc1)Oc1ccccc1,outcome,[2],inactive
same,AC50,[3],25400 nM (active)
same,outcome,[3],inactive
same,AC50,[4],15 µM (active)
same,outcome,[4],inactive
same,AC50,[5],15.5 µM (active) and 26 µM (active)
same,AC50,[6],15 µM (active)
same,outcome,[6],inactive
same,outcome,[1],inactive
same,outcome,[7],inactive
same,AC50,[8],24400 nM (active)
same,outcome,[8],inactive
same,outcome,[10],inactive
same,outcome,[11],inactive
same,outcome,[12],inactive
same,outcome,[13],inactive
same,AC50,[14],2.98 µM (active)
same,AC50,[15],19 µM (active)
same,AC50,[16],21.6 µM (active)
same,AC50,[17],1.6 µM (active)
COC(=O)C(F)(F)C(F)(F)OC(F)(C(F)(F)F)C(F)(F)OC(F)=C(F)F (stereo not drawn),AC50,[18],3.1 µM (active)
OCC(F)(F)OC(F)(F)C(F)(F)OC(F)(F)CO,outcome,[2],inactive
same,outcome,[3],inactive
same,outcome,[4],inactive
same,outcome,[5],inactive
same,outcome,[7],inactive
same,outcome,[8],inactive
c1ccc(OP(Oc2ccccc2)Oc2ccccc2)cc1,outcome,[2],inactive
same,outcome,[3],inactive
same,outcome,[4],inactive
same,outcome,[5],inactive
same,outcome,[7],inactive
same,outcome,[8],inactive
CC(Cl)(Cl)C(=O)O,outcome,[1],inactive
O=S1(=O)OCC2C(CO1)C1(Cl)C(Cl)=C(Cl)C2(Cl)C1(Cl)Cl (stereo not drawn),outcome,[19],inactive
same,outcome,[20],inactive
same,outcome,[10],inactive
same,outcome,[11],inactive
same,outcome,[12],inactive
CCNc1nc(Cl)nc(NC(C)(C)C)n1,AC50,[18],11.4 µM (active)
CCCCCCCc1ccc(O)cc1,AC50,[18],81.2 µM (active)
O=C(O)C(F)(OC(F)(F)C(F)(F)C(F)(F)F)C(F)(F)F (stereo not drawn),outcome,[2],inactive
same,outcome,[3],inactive
same,outcome,[4],inactive
same,outcome,[5],inactive
same,outcome,[6],inactive
same,outcome,[7],inactive
same,outcome,[8],inactive
same,outcome,[9],inactive
same,outcome,[10],inactive
same,outcome,[11],inactive
same,outcome,[12],inactive
same,outcome,[13],inactive
same,outcome,[14],inactive
same,outcome,[15],inactive
same,outcome,[16],inactive
same,outcome,[17],inactive
CCCCC(CC)COP(=O)(Oc1ccccc1)Oc1ccccc1 (stereo not drawn),outcome,[2],inactive
same,outcome,[3],inactive
same,outcome,[4],inactive
same,AC50,[5],6.12 µM (active)
same,outcome,[6],inactive
same,outcome,[1],inactive
same,outcome,[7],inactive
same,outcome,[8],inactive
same,AC50,[10],0.542 µM (active)
same,outcome,[11],inactive
same,outcome,[12],inactive
same,outcome,[13],inactive
same,outcome,[14],inactive
same,outcome,[15],inactive
same,outcome,[16],inactive
same,outcome,[17],inactive
O=S(=O)(c1ccc(O)cc1)c1ccc(O)cc1,outcome,[2],inactive
same,outcome,[3],inactive
same,outcome,[4],inactive
same,outcome,[5],inactive
same,outcome,[6],inactive
same,outcome,[7],inactive
same,outcome,[8],inactive
